Bioassay records (PubChem)
A selection: hits, their analogues and other compounds. The true share with any hit is near 2.2%.
LDHA inh = LDHA (human) enzyme inhibition. P00338. purified LDHA, NADH/diaphorase-resazurin fluorescence; active compounds read low. actives 0.15% (n = 480,000). activity change, % (values are at about 110 or 230 µM). AID 1347041; in the data active = activity change below about -30%; inconclusive = mostly about -25% to -30%;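 note: plate controls were DMSO wells for no effect and wells without enzyme for full effect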
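LDH5 2 nM; NADH 0.06 mM, pyruvate 0.2 mM; 200 mM Tris pH 7.4, EDTA, Tween-20; 5 min RT. Detection: diaphorase 0.133 mg/mL + resazurin 37 µM, fluorescence ex540/em590 at 0 and 20 min; normalized to enzyme-free and DMSO wells.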
ATXN2 expr inh = inhibitors of ATXN2 expression; actives 0.72% (n = 360,000); HEK-293 ATXN2-luciferase reporter, luminescence, 24 h; Potency, µM (titrated, usually from 57 µM), without a hit: top-dose activity change, negative = inhibition, usual class: inhibitors; note: potency is the fitted concentration of half-maximal effect; % is set by controls: 0 for no effect and ±100 for the full control effect; nearly all actives have a fitted effect of over 55% in size
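ATXN2-luciferase reporter cells (luciferase flanked by upstream and downstream ATXN2 gene portions) were treated 24 h at 37 °C with compounds at up to 57 uM. SteadyGlo luminescence gave expression; GF-AFC fluorescence gave viability.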
ATXN viability = viability counter-screen for ATXN expression inhibitors; S2 cells (HEK-293 line with an ATXN2-luciferase reporter) viability, CellTiter-Fluor protease fluorescence, 24 h; Potency, µM (series often up to 56.7 µM), most hits filed as cytotoxic; actives 0.49% (n = 400,000); note: potency is the fitted concentration of half-maximal effect; nearly all actives have a fitted effect of over 40% in size
TGFb SMAD3 inh = inhibitors of TGF-b signaling; actives 1.2% (n = 410,000); HepG2 CAGA-GFP TGF-b/SMAD3 reporter, GFP fluorescence, 18 h; TGF-beta stimulated, 500 pg/mL final; Potency, µM (series often up to 46.1 µM), for inactives: at the highest dose activity, negative = inhibition, most hits filed as inhibitors; note: potency is the fitted concentration of half-maximal effect; % is set by controls: 0 for no effect and ±100 for the full control effect; nearly all actives have a fitted effect of over 65% in size
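Read-out: total well GFP (ex488/em500-530) summed from mean per-cell fluorescence. Cells: HEPG2 CAGA-GFP, 1% FBS DMEM, 18 h at 37 degrees C with 500 pg/mL final TGF-beta. Unstimulated wells served as the full-inhibition control; stimulated DMSO wells = 0%.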
IDH1 R132H inh = human IDH1 R132H inhibition; actives 0.093% (n = 390,000); O75874; IDH1-R132H enzyme, NADPH consumption, diaphorase/resazurin fluorescence; Potency, µM (highest dose often 76.6 µM), for the others: at the highest dose activity change, negative = inhibition, most hits filed as inhibitors; note: potency is the fitted concentration of half-maximal effect; % is set by controls: 0 for no effect and ±100 for the full control effect; nearly all actives have a fitted effect of over 65% in size
Target sequence (O75874 whole entry R132H, stated change not applied): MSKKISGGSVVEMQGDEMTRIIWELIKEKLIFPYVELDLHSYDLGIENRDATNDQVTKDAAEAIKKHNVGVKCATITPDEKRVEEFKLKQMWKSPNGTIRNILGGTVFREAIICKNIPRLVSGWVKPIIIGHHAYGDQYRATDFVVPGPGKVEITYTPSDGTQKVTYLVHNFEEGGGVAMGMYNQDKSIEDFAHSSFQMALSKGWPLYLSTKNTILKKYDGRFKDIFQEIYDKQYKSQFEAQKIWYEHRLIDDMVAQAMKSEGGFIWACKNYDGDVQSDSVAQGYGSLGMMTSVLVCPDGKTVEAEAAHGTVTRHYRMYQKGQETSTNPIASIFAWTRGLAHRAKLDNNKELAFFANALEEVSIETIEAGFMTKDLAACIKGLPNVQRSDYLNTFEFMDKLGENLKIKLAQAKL
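IDH1-R132H (0.5 ug/mL) preincubated 30 min with compound, then NADPH (0.016 mM) and alpha-KG (2 mM) added; 80 min at RT, pH 7.5. Remaining NADPH coupled via diaphorase/resazurin to fluorescence (540/590 nm); concentration-response curves normalized to no-enzyme control.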
HepG2 tox-1 = kills HepG2 cells in TGF-b inhibitor counter-screen. HepG2 CAGA-GFP viability, ATP luminescence, 18 h. Potency, µM (highest dose often 46.1 µM), for inactives: at the top dose activity change, negative = cytotoxicity, most hits filed as cytotoxic. actives 0.76% (n = 410,000); note: potency is the fitted concentration of half-maximal effect
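HepG2 CAGA-GFP cells (1000/well, DMEM with 1% FBS) received compound, then TGF-beta at 500 pg/mL final, and were incubated 18 hours at 37 degrees C. Viability was read by CellTiter-Glo luminescence. Media-only wells were set as complete cell-killing and DMSO as no toxicity.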
TGFb CAGA inh = TGF-b pathway inhibition, cherry-pick retest; shares compounds with TGFb SMAD3 inh; Potency, µM (series often up to 46.1 µM), without a hit: at the top dose activity, negative = inhibition, usual class: inhibitors; HepG2 CAGA-GFP TGF-b reporter, GFP fluorescence, 18 h; cells stimulated with TGF-beta, 500 pg/mL; AID 720534; actives 63% (n = 1,600); note: potency is the fitted concentration of half-maximal effect; % is set by controls: 0 for no effect and ±100 for the full control effect; nearly all actives have a fitted effect of over 65% in size
HepG2 tox-2 = counter-screen for TGF-b inhibitors: cytotoxicity in HepG2 cells. shares compounds with TGFb SMAD3 inh. HepG2 CAGA-GFP viability, ATP luminescence, 18 h; cells stimulated with TGF-beta, 500 pg/mL. Potency, µM (top dose mostly 46.1 µM), without a hit: at the top dose activity, negative = cytotoxicity, actives largely listed as inhibitors. actives 27% (n = 1,600); note: potency is the fitted concentration of half-maximal effect; % is set by controls: 0 for no effect and ±100 for the full control effect; nearly all actives have a fitted effect of over 70% in size
CCL64 TGFb inh = orthogonal confirmation of TGF-b inhibitors in CCL64 cells | CCL64 CAGA-GFP reporter, TGF-b stimulated, GFP fluorescence, 18 h | Potency, µM (titrated, usually from 46.1 µM), for inactives: top-dose activity, negative = inhibition, most hits filed as inhibitors | actives 41% (n = 1,600) | shares compounds with TGFb SMAD3 inh; note: potency is the fitted concentration of half-maximal effect; nearly all actives have a fitted effect of over 65% in size
COP TGFb inh = TGF-b inhibition validated with COP promoter. shares compounds with TGFb SMAD3 inh. HepG2 COP-GFP TGF-b reporter, GFP fluorescence, 18 h; cells stimulated by added recombinant TGF-beta. Potency, µM (titrated, usually from 46.1 µM), without a hit: at the top dose activity, negative = inhibition, hits mostly inhibitors. actives 3% (n = 1,600); note: potency is the fitted concentration of half-maximal effect; nearly all actives have a fitted effect of over 70% in size
Starred values were filed as active, the others as inactive; i = inactive; ? = inconclusive; nt = no result shown; [ ] = dose if it differs, or a comment. Unless noted, calls come from the whole dose curve; as a rule, active = well fitted curve in the direction sought with a large enough effect; inconclusive = small, poorly fitted or top-dose-only effect, or another doubt; inactive = no such curve, though single readings can be large; an effect the other way counts as inactive or inconclusive.

SMILES	LDHA inh	ATXN2 expr inh	ATXN viability	TGFb SMAD3 inh	IDH1 R132H inh	HepG2 tox-1	TGFb CAGA inh	HepG2 tox-2	CCL64 TGFb inh	COP TGFb inh
Cc1cccc(NC(=O)/C=C/c2ccc([N+](=O)[O-])s2)c1	-4	8.9µM*	8.9µM*	?	5%	-63%	?	5.2µM*	2.6µM*	41%
Cc1ccc(OCCNC(=O)/C=C/c2ccc([N+](=O)[O-])cc2)cc1C	-11	-7%	i	?	6%	0%	-23%	-2%	-9%	2%
COc1ccc(NCC(=O)N/N=C/C2CCCCC2)cc1	3	5%	i	1%	-4%	-1%	nt	nt	nt	nt
Cc1cc(S(=O)(=O)N2CCN(CC(=O)NCCc3cccs3)CC2)ccc1Br	1	-15%	i	11µM*	11%	-8%	?	-10%	-10%	25%
NNC(=O)c1[nH]c2ccc([N+](=O)[O-])cc2c1-c1ccccc1	0	nt	i	3.5µM*	-5%	-24%	?	-19%	?	-14%
COC(=O)c1c(C)oc2c1cc(NS(=O)(=O)c1ccc(OC)cc1)c1ccccc12	24	nt	nt	nt	nt	nt	nt	nt	nt	nt
CCOc1ccc(CN2CCN(C(=O)c3cccc4ccccc34)CC2)cc1	-20	?	i	?	5%	-41%	9.2µM*	?	3%	2%
O=C(CNc1cccc(C(F)(F)F)c1)N/N=C/c1cn(-c2ccccc2)nc1-c1ccccc1	-1	-2%	i	-15%	-1%	-33%	nt	nt	nt	nt
O=C1NC(=O)/C(=C/c2cccc([N+](=O)[O-])c2)N1	2	nt	i	-1%	1%	9%	nt	nt	nt	nt
CCN(CC(=O)Nc1ccccc1OC)C(=O)CCOc1ccc(C(C)(C)C)cc1	0	-9%	i	-30%	4%	-23%	nt	nt	nt	nt
Cc1cccc(NS(=O)(=O)c2ccc(-c3cnc(C4CC4)o3)cc2)c1C	-1	nt	?	14µM*	-13%	-25%	1.8µM*	?	4.1µM*	18%
CCCCSc1nc(C)cc(SCC(=O)N/N=C/c2cccc(OC)c2O)n1	5	7.1µM*	?	7.9µM*	2%	-26%	8.2µM*	?	12µM*	-1%
CCOC(=O)C(=Cc1ccc(C)cc1)C(=O)OCC	8	nt	nt	nt	nt	nt	nt	nt	nt	nt
CCN(C[C@H]1N[C@@](Cc2ccccc2)(C(=O)OC)[C@H]2C(=O)N(Cc3ccccc3)C(=O)[C@@H]12)C(=O)Nc1ccc(Cl)cc1	-3	-16%	?	13µM*	-2%[38.3 µM]	-17%	7.3µM*	-28%	12µM*	25%
COc1ccc(C(NC(=O)C(C)C)c2ccc3cccnc3c2O)cc1 (configuration not stated)	19	3.2µM*	i	4.5µM*	-4%	-38%	-13%	?	7.3µM*	35%
O=c1c2ccccc2nc(/C=C/c2ccc([N+](=O)[O-])cc2)n1CCCO	1	2%	i	-6%	5%	3%	nt	nt	nt	nt
CC(C)C(=O)Nc1ccccc1Cl	11	nt	nt	nt	nt	nt	nt	nt	nt	nt
CS(=O)(=O)c1nc(S(=O)(=O)c2ccc(Cl)cc2)c(N2CCCCC2)s1	-7	-18%	i	2%	3%	2%	nt	nt	nt	nt
COc1ccc(/C=N/Nc2ccc(C(=O)O)cc2)c(OC)c1OC	-13	51%	i	0%	0%	-5%	nt	nt	nt	nt
COc1cccc(/C=C2/CCC(CN(C)C)C2=O)c1 (configuration not stated)	0	13µM*	nt	2.5µM*	-13%	-98%	2.6µM*	5.8µM*	1.5µM*	?
Cc1cccc(C)c1N(CC(=O)Nc1cc(Cl)ccc1Oc1ccccc1)S(C)(=O)=O	-1	-10%	i	?	2%	14%	?	-17%	-24%	1%
Cc1ccc(S(=O)(=O)N(CC(=O)Nc2ccc(Cl)c([N+](=O)[O-])c2)C2CCCCC2)cc1	-7	2%	i	10µM*	0%	-14%	?	-23%	?	28%
CCOc1cc(/C=C2/NC(=O)NC2=O)cc(Br)c1OCc1ccccc1	-7	nt	nt	nt	nt	nt	nt	nt	nt	nt
CCCS(=O)(=O)Nc1cccc(-c2cn3ccc(C)cc3n2)c1	-4	16%	i	?	5%	-25%	nt	nt	nt	nt
O=C(N/N=C/c1cccc2ccccc12)c1ccncc1	-2	nt	i	25%	-4%	10%	nt	nt	nt	nt
O=C(Nc1cccc(S(=O)(=O)Nc2ccccc2Cl)c1)c1ccc(Cl)nc1	0	-22%	i	13µM*	1%	-29%	8.2µM*	-15%	-2%	10%
O=CNc1cc(-c2ccoc2)cn2c(-c3ccc(F)cc3)cnc12	2	6%	i	10µM*	nt	-12%	?	-21%	?	26%
O=C(C1COc2ccccc2O1)N1CCN(Cc2ccc(Br)cc2F)CC1 (configuration not stated)	-2	-22%	i	-27%	5%	-27%	nt	nt	nt	nt
